Eleven compounds from ChEMBL document CHEMBL3988442, “University of Dundee, Small-Polar-MMV Screening Library” (2021) can be followed below.

For some of these results: Entries with a potency or affinity are not part of this list.

Common to all, as to design: scale not given: direction of the effect not stated beside the values
Assay [1] concerns the target Protein translocase subunit SecA (Escherichia coli (strain K12)) (UniProt P10408). The assay is described as follows: Assay to Identify E. coli SecA ATPase Inhibitors. The note with it: 30 µM. The assay is classed as functional.
Assay [2] addresses T1, Ubiquitin-activating enzyme e1, putative (Leishmania donovani (strain BPK282A1)) (UniProt E9BSI1).
T1 sequence (whole entry): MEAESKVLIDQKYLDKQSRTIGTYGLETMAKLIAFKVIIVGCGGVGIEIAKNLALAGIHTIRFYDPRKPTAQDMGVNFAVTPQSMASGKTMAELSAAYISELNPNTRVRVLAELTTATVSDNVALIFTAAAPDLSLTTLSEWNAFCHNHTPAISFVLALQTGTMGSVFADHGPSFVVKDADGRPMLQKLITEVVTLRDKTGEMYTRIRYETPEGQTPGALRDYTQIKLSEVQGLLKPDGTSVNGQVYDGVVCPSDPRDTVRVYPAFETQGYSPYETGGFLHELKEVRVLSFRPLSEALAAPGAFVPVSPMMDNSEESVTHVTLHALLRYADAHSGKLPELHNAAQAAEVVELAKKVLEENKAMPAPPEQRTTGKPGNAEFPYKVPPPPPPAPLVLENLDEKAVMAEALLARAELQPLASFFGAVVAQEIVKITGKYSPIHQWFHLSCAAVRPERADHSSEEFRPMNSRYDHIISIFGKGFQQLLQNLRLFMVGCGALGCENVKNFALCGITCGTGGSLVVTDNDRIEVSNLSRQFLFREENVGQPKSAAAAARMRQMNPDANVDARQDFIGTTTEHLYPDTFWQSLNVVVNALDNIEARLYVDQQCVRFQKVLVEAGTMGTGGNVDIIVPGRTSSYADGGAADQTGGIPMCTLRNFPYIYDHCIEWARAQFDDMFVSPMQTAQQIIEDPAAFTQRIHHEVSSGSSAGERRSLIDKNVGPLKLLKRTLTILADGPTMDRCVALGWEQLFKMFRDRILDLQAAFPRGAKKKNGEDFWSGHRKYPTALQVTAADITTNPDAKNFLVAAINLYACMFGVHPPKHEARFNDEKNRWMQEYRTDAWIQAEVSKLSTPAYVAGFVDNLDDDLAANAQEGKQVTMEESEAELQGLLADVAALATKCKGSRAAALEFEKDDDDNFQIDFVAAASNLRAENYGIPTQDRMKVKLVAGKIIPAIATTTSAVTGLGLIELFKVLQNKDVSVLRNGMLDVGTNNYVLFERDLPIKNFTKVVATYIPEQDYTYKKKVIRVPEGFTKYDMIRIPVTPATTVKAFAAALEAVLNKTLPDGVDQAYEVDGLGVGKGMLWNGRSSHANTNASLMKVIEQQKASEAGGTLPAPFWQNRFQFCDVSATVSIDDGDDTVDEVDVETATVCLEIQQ
Briefly: Leishmania donovani Ubiquitin Activating Enzyme (LdE1). The assay is classed as functional. Conditions: 30 µM.

The target in assay [3] is AMP-activated protein kinase, AMPK (Homo sapiens) (UniProt P54646+O43741+P54619+Q9UGJ0+Q9Y478+Q13131+Q9UGI9). The assay is described as follows: AMP-dependent Kinase enzyme assay. An in vitro enzyme assay that detects ADP turnover that is directly proportional to AMPK activity. This uses naive AMPK that is activated during the assay with MK-8722. The assay is classed as functional. The note with it: 30 µM.

Assay [4] has as its target Sialic acid-binding Ig-like lectin 9 (Homo sapiens) (UniProt Q9Y336). Briefly: Hs-Siglec9 ALPHAscreen SOP 20170721. Conditions: 10 µM.
A further assay has as its system Trypanosoma cruzi. Briefly: Trypanosoma cruzi phosphomannomutase and mannose-1-phosphate guanylyltransferase assay. The assay is classed as functional. The note with it: 10 µM.
Assay [5] concerns the target T2, Arginase-2, mitochondrial (Homo sapiens) (UniProt P78540).
T2 sequence (whole entry): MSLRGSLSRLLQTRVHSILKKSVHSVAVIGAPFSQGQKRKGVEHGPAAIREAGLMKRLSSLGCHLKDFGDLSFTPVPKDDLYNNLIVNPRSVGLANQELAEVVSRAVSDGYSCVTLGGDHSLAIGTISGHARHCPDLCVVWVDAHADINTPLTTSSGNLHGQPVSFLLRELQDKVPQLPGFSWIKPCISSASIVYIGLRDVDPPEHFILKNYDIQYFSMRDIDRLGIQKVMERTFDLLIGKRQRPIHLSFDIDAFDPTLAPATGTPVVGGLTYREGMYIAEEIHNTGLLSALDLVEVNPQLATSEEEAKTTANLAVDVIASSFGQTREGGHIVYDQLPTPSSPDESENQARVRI
The assay is described as follows: in vitro enzyme assay to detect the production of urea directly proportional to the activity of Arginase II. Further: in the data most compounds retested in dose-response had high values. The assay is classed as functional. The note with it: 33.3 µM.

Assay [6] has as its target T3, Proteasome subunit beta (Trypanosoma cruzi) (UniProt O96673).
T3 sequence (whole entry): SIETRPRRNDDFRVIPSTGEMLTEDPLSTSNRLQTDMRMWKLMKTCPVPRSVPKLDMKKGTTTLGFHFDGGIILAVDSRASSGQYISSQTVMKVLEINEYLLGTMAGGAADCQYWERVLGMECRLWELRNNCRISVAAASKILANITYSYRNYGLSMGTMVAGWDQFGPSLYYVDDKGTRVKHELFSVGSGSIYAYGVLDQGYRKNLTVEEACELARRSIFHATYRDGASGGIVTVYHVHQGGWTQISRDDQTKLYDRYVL
Briefly: Trypanosoma cruzi proteasome chymotrypsin-like activity (TcProtChymo) assay. Further: in the data most compounds retested in dose-response had high values. The assay is classed as functional. The note with it: 9.37 µM.

The species named for another assay is Homo sapiens. Briefly: To identify inhibition of the IFN signalling (Jak-Stat) pathway via expression of an eGFP reporter gene under the control of an IFN-stimulated response element (ISRE) containing MxA promoter. The assay is classed as functional. The note with it: 30 µM.
Assay [7] deals with T4, Tyrosyl-tRNA synthetase, putative (Trypanosoma cruzi (strain CL Brener)) (UniProt Q4DSP6).
T4 sequence (whole entry): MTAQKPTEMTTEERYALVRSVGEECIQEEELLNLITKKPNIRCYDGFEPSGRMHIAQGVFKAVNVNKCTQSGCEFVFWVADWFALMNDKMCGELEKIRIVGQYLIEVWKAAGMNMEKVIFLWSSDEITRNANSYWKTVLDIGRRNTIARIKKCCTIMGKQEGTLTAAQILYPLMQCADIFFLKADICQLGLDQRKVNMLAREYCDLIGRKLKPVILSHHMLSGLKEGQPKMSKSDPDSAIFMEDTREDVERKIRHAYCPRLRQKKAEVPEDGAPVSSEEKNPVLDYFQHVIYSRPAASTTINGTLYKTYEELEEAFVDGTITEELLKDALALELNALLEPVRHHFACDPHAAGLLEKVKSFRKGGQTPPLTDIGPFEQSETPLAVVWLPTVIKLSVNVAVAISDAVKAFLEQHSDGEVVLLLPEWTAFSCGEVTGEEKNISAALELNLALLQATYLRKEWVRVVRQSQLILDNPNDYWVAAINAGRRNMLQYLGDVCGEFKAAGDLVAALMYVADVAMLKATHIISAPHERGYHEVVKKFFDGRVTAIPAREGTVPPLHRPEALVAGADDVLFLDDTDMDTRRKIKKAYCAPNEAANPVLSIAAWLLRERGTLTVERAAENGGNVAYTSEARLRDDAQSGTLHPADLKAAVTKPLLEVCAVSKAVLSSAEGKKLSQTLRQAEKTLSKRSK
The assay is described as follows: Trypanosoma cruzi tyrosyl tRNA synthetase (TcYRS) _High Tyrosine SOP. Further: in the data most compounds retested in dose-response had high values. The assay is classed as functional. Conditions: 30 µM.

Assay [8] concerns the target T4, Tyrosyl-tRNA synthetase, putative (Trypanosoma cruzi (strain CL Brener)). The assay is described as follows: Trypanosoma cruzi tyrosyl tRNA synthetase (TcYRS) SOP. The assay is classed as functional. Conditions: 30 µM.
In assay [9] the target is Chromo domain-containing protein 1 (Saccharomyces cerevisiae (strain ATCC 204508 / S288c) (Baker's yeast)) (UniProt P32657). The assay is described as follows: ScCHD-1 Enzyme Inhibition Assay. Further: in the data most compounds retested in dose-response had high values. The note with it: 30 µM. The assay is classed as functional.
Chain of Chromo domain-containing protein 1 (Saccharomyces cerevisiae (strain ATCC 204508 / S288c) (Baker's yeast)) (P32657 whole entry, the tested form may be a part): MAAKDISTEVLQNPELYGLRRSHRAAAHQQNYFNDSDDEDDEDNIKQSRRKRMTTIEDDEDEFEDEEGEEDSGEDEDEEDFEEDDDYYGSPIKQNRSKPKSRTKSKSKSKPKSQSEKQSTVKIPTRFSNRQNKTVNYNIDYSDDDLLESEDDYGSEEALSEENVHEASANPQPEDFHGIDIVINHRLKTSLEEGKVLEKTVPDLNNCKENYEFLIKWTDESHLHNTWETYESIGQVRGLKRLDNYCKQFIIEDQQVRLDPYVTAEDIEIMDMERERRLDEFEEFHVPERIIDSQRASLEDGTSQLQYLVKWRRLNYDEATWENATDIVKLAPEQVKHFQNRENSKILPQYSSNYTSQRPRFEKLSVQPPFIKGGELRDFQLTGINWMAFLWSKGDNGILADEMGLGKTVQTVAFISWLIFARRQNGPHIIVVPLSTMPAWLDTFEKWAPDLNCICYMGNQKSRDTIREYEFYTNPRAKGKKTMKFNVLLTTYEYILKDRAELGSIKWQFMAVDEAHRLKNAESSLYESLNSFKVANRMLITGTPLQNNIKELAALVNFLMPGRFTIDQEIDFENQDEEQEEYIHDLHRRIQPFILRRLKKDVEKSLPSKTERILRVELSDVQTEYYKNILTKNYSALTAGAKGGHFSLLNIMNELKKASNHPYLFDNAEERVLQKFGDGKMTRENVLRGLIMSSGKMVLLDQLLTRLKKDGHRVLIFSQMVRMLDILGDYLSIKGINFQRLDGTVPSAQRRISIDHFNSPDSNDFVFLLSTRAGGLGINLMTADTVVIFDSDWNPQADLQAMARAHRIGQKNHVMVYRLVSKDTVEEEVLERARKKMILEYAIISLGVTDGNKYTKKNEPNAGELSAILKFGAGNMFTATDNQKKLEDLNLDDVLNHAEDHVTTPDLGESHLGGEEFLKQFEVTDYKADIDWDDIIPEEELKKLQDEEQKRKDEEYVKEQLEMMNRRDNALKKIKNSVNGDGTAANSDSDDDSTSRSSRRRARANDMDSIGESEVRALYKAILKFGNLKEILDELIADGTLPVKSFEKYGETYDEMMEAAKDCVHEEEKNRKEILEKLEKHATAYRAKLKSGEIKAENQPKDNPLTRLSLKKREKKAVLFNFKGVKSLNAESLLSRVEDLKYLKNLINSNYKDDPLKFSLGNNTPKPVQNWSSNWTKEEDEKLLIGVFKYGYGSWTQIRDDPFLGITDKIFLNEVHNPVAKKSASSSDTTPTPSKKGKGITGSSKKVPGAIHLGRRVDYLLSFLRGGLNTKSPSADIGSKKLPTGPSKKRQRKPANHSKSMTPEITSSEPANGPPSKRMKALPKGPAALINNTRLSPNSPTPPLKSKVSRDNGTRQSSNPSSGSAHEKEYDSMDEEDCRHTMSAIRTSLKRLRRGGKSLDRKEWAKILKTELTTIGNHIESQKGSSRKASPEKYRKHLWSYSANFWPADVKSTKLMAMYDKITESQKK

Chain of Sialic acid-binding Ig-like lectin 9 (Homo sapiens) (Q9Y336 whole entry): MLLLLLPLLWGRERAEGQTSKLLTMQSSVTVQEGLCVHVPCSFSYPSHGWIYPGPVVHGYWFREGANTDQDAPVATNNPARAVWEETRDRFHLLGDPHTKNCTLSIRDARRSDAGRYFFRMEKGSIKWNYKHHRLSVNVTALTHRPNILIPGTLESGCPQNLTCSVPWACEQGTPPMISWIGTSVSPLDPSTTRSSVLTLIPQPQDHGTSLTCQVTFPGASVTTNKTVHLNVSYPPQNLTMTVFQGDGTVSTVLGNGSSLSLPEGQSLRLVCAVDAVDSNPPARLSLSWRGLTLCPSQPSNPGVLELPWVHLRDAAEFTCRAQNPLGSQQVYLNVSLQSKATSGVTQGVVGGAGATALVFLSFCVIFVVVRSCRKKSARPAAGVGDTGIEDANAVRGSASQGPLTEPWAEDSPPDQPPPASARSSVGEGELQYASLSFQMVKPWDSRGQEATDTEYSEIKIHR
Chain of Protein translocase subunit SecA (Escherichia coli (strain K12)) (P10408 whole entry): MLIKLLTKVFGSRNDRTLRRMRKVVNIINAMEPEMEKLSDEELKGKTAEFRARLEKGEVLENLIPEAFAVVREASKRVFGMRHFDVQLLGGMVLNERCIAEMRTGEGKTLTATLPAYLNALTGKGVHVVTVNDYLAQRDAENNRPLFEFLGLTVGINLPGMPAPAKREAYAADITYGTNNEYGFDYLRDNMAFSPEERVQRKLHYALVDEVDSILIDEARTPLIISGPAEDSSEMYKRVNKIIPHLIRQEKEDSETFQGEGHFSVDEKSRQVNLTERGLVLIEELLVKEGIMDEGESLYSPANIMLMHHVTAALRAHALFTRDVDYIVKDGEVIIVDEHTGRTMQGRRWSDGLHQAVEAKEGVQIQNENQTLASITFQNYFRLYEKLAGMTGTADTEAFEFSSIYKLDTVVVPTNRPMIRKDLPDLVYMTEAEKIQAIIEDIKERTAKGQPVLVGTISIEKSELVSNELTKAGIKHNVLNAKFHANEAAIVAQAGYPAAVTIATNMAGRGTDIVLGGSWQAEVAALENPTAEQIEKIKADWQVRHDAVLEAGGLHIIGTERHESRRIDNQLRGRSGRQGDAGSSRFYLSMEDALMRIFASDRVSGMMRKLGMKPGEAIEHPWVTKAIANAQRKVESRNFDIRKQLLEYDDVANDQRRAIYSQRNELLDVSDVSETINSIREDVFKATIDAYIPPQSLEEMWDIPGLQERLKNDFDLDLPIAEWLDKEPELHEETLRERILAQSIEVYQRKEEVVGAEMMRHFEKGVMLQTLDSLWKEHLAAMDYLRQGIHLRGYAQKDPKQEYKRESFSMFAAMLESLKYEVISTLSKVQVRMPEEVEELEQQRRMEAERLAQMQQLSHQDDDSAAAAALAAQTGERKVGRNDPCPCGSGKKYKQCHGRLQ

Regarding `Cc1nc(N2CCOCC2)nc2c1CN(C(=O)Cc1ccccn1)CC2`, the Percent Effect in assay [1] was 1.23%; in assay [2], 0%; in [3], 3.27%; in [4], 5.25%; with Trypanosoma cruzi, 0.688%; in assay [5], 4.14%. The Percent Effect in [6] was 2.66%; in the assay listed under Homo sapiens, -4.9%; in assay [7], 3.23%; in [8] it was -1.24%; in [9], 0.916%.
For `Cc1ccc(C(=O)N2CCN(C(=O)Nc3ccccn3)CC2)o1`, the Percent Effect is -7.04% in assay [1]; -2.6% in assay [2]; 9.04% in [3]; -0.542% in [4]; -5.58% in the assay with Trypanosoma cruzi; 2.32% in [5]. Further, the Percent Effect in assay [6] is 9.13%; in the assay listed under Homo sapiens it was 11%; in assay [7], 0%; in assay [8], -4.71%; in [9], -16.4%.
Turning to `CC1CN(CC(=O)NC(=O)NCc2ccccc2)CCO1` (stereo unspecified), the Percent Effect was -0.548% in assay [1]; 15.8% in assay [2]; 0.54% in assay [3]; -9.53% in assay [4]; 3.21% in the assay on Trypanosoma cruzi; -1.18% in assay [5]. For the same compound, the Percent Effect in assay [6] is 19.5%; in the assay listed under Homo sapiens it was 11.4%; in assay [7], 2.13%; in [8], 7.79%; in assay [9], -8.02%.
Consider `CCC(C)c1noc(C2CCN(C(=O)c3cccs3)CC2)n1` (stereo unspecified), for which the Percent Effect was -0.878% in assay [1]; 7.79% in assay [2]; 1.18% in assay [3]; 3.86% in assay [4]; -2.65% with Trypanosoma cruzi; -2.76% in assay [5]. Also, the Percent Effect is 13.8% in assay [6]; 23.9% in the assay filed under Homo sapiens; 4.3% in assay [7]; 11.1% in assay [8]; -1.15% in [9].
On to `CS(=O)(=O)NC1CCCN(C(=O)NCc2cccnc2)C1` (stereo unspecified), for which the Percent Effect in [1] is -2.71%; in assay [2] it was 15.6%; in assay [3], 3.96%; in [4], 1.09%; in the assay on Trypanosoma cruzi, 2.25%; in assay [5] it was 1.9%. For the same compound, the Percent Effect is 14.2% in assay [6]; -2.36% in the assay filed under Homo sapiens; 7.62% in assay [7]; 18.8% in assay [8]; -11.9% in [9].
On to `CC(O)CN1CCN(C(=O)c2cccn2Cc2ccncc2)CC1` (stereo unspecified), for which the Percent Effect is -5.17% in assay [1]; 10.1% in assay [2]; 0.216% in assay [3]; 10.1% in assay [4]; 2.74% with Trypanosoma cruzi; 2.66% in [5]. In addition, the Percent Effect in assay [6] was -2.38%; in the assay listed under Homo sapiens, 3.13%; in [7], 0.493%; in assay [8], 13.9%; in assay [9], -8.49%.
With `COCCN1C(=O)[C@]2(CC[C@@H]3CN(C(=O)NCC(C)C)C[C@@H]32)N=C1C`, the Percent Effect was 1.47% in [1]; 5.33% in [2]; -2.77% in assay [3]; -5% in assay [4]; 5.41% with Trypanosoma cruzi; -49.3% in [5]. Further, the Percent Effect is 5.3% in [6]; -20.3% in the assay listed under Homo sapiens; 1.04% in assay [7]; 0% in assay [8]; -4.55% in assay [9].
As for `Cc1ccc(-c2nc(CNCCn3cccn3)cs2)o1`, the Percent Effect in assay [1] was 1.6%; in [2], -429%; in [3] it was 4.22%; in assay [4], -1.49%; with Trypanosoma cruzi, 1.13%; in [5], 4.6%. In addition, the Percent Effect in [6] turned out to be 8.19%; in the assay listed under Homo sapiens, 10.3%; in assay [7], 11.3%; in assay [8], 4.88%; in assay [9], 1.79%.
On to `CNC(=O)CS(=O)(=O)C1CCN(S(=O)(=O)c2ccccc2Br)CC1`, for which the Percent Effect came out at 1.17% in assay [1]; 0% in [2]; 4.03% in [3]; 13.4% in assay [4]; 4.5% in the assay on Trypanosoma cruzi; 5.46% in [5]. The Percent Effect in [6] is 2.31%; in the assay listed under Homo sapiens it was 26.1%; in assay [7], 1.07%; in [8], 2.5%; in assay [9], -0.751%.
As for `CC1CCN(S(=O)(=O)NCCCn2cncn2)CC1`, the Percent Effect in assay [1] was -3.76%; in assay [2] it was 6.33%; in assay [3] it was 3.29%; in [4], 1.98%; in the assay on Trypanosoma cruzi it was 1.33%; in assay [5], 5.38%. The Percent Effect is 5.49% in assay [6]; 23.8% in the assay filed under Homo sapiens; 5.21% in assay [7]; 12.7% in assay [8]; -7.93% in assay [9].
In the case of `CC(C(=O)N1CCN(c2ccccc2Cl)CC1)n1cncn1` (stereo unspecified), the Percent Effect in [1] is -2.18%; in assay [2] it was 11.4%; in assay [3] it was 2.71%; in assay [4], 2.76%; in the assay with Trypanosoma cruzi, 1.33%; in [5] it was -1.07%. For the same compound, the Percent Effect in [6] was 15.3%; in the assay filed under Homo sapiens, 5.34%; in assay [7], 0%; in assay [8] it was 10.1%; in [9] it was -25.6%.
